CR mimetic SO: lowers age-related superoxide in aged yeast cells. AID 2690. S. cerevisiae aged cells, superoxide DHE fluorescence; stronger effect = lower value. 0.18% of 330,000 active. superoxide response (% of plate mean), % at 10 µM;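 active = superoxide response under a set limit, about three screen SD below normal, cut at about 65% in these data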;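 also: yeast aged for seven days with compound at 30 °C before DHE staining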
SUMO Mot1 rescue: blocks SUMOylation pathway, rescuing yeast Mot1-301 growth; S. cerevisiae Mot1-301 growth rescue, ATP luminescence, 38.5C; percent above DMSO median, 100 means doubled; growth rescue, % at 18.8 µM; 1% of 320,000 active; AID 2716;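 active = every valid replicate shows activation above 250% relative to neutral control wells; inactive = the rest, any valid replicate at or below 250%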
H9c2 protect: myocardial damage modulation in H9c2 cells; protection from H2O2 cell death, % at 20 µM; H9c2 cardiomyocytes, H2O2 injury protection, ATPLite, 2 h; 0.63% of 360,000 active;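 active = compounds giving at least 50% protection of heart cells from peroxide-induced death in the single-dose screen, raw or plate-pattern-corrected value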
MPTP inh: blocks calcium-induced mitochondrial swelling. isolated mouse mitochondria, Ca2+ swelling absorbance, 30 min. inhibition, % at 10 µM. 1.4% of 360,000 active. AID 602449;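 active = inhibition of 50% or more, scaled per plate between neutral and stimulator controls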
FAS TE block: FAS thioesterase (human) inhibition; P49327; recombinant FAS-TE, OMFH fluorogenic substrate, fluorescence endpoint; inhibition, % at 15 µM; 0.67% of 360,000 active; AID 602261;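 active = compounds whose normalised, plate-corrected inhibition of enzyme fluorescence in the single-dose primary screen is 50% or more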
aDG glyco up: increases alpha dystroglycan glycosylation; 0.22% of 360,000 active; Pro5-aDG cells, alpha-DG glycosylation AlphaScreen (IIH6); 0% Pro5, 100% B10-LARGE cell signal; AID 624168; activation, % at 10 µM;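 active = activation of at least 8% versus controls, or a plate z-score of at least 8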;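 also: Pro5 are CHO cells carrying HIG-tagged alpha-DG that lacks glycosylation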
FAS-TE inh conf: FAS thioesterase (human) inhibition, confirmation | shares compounds with FAS TE block | recombinant FAS-TE, OMFH fluorogenic substrate, fluorescence | inhibition, % at 15 µM | 45% of 2,300 active | AID 624325;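 active = compounds inhibiting the enzyme by at least 50% at 15 µM in any one of the replicates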
A number is an active result. Hits are enriched below; roughly 3.8% of the tested compounds scored in any of these assays.

How did O=C(COC(=O)CCc1ccccc1)Nc1cc([N+](=O)[O-])ccc1F do in these assays?
CR mimetic SO: inactive; SUMO Mot1 rescue: inactive; H9c2 protect: inactive; MPTP inh: inactive; FAS TE block: 73.0; aDG glyco up: inactive; FAS-TE inh conf: 67.0

How did CCN1C(=O)[C@@H]2[C@@H](c3ccc(-c4ccc5c(c4)OCO5)c(OC)c3)N3CCCC[C@@]3(C(=O)OC)[C@@H]2C1=O do in these assays?
CR mimetic SO: inactive; SUMO Mot1 rescue: inactive; H9c2 protect: inactive; MPTP inh: inactive; FAS TE block: 53.3; aDG glyco up: inactive; FAS-TE inh conf: inactive

How did CN1CCN(CC(=O)Nc2nc(-c3c[nH]c4ccccc34)cs2)CC1 do in these assays?
CR mimetic SO: inactive; SUMO Mot1 rescue: inactive; H9c2 protect: inactive; MPTP inh: inactive; FAS TE block: inactive; aDG glyco up: inactive

How did Cc1ccc(S(=O)(=O)Cn2nnnc2C(C(C)C)N2CCN(c3nc4ccccc4s3)CC2)cc1 (stereo not given) do in these assays?
CR mimetic SO: inactive; SUMO Mot1 rescue: inactive; H9c2 protect: inactive; MPTP inh: inactive; FAS TE block: 59.6; aDG glyco up: inactive; FAS-TE inh conf: inactive

Results for Cc1ccc(OCCn2cnc3c2c(=O)n(C)c(=O)n3C)cc1 ?
CR mimetic SO: inactive; SUMO Mot1 rescue: inactive; H9c2 protect: inactive; MPTP inh: inactive; FAS TE block: inactive; aDG glyco up: inactive

How did COc1ccccc1N1CCN(C(=O)CCCn2c(=S)[nH]c3ccccc3c2=O)CC1 do in these assays?
H9c2 protect: inactive; MPTP inh: inactive; FAS TE block: 52.6; aDG glyco up: inactive; FAS-TE inh conf: inactive

Results for O=C(O)CC(NC(=O)CC(c1ccccc1)c1ccccc1)c1cccc([N+](=O)[O-])c1 (stereo not given) ?
CR mimetic SO: inactive; SUMO Mot1 rescue: inactive; H9c2 protect: inactive; MPTP inh: inactive; FAS TE block: 56; aDG glyco up: inactive; FAS-TE inh conf: 66

How did O=S(=O)(Nc1ccc(-c2csc(-c3ccccc3)n2)cc1)c1ccc(F)cc1 do in these assays?
CR mimetic SO: inactive; SUMO Mot1 rescue: inactive; H9c2 protect: inactive; MPTP inh: inactive; FAS TE block: 57.5; aDG glyco up: inactive; FAS-TE inh conf: inactive

Results for Cc1cc2c(cc1C)-n1nnnc1C(N1CCN(c3ccccn3)CC1)C(c1ccc3c(c1)OCO3)=N2 (stereo not given) ?
MPTP inh: inactive; aDG glyco up: inactive

How did O=C(CCN1C(=O)/C(=C/c2ccccc2Cl)SC1=S)Nc1ccccn1 do in these assays?
CR mimetic SO: inactive; SUMO Mot1 rescue: inactive; H9c2 protect: inactive; MPTP inh: inactive; FAS TE block: 65; aDG glyco up: inactive; FAS-TE inh conf: 59

What do the screens show for `Cc1nc2scc(-c3ccc(Cl)cc3)c2c(=O)o1`?
CR mimetic SO: inactive; SUMO Mot1 rescue: inactive; H9c2 protect: inactive; MPTP inh: inactive; FAS TE block: 70.2; aDG glyco up: inactive; FAS-TE inh conf: 65.4

Results for CCNC(=O)COC(=O)CCC(=O)c1cccs1 ?
CR mimetic SO: inactive; SUMO Mot1 rescue: inactive; H9c2 protect: inactive; MPTP inh: inactive; FAS TE block: inactive; aDG glyco up: inactive

How did COc1ccc(S(=O)(=O)N(C(=O)c2ccco2)c2cc3sc(=O)oc3c3ccccc23)cc1 do in these assays?
CR mimetic SO: inactive; SUMO Mot1 rescue: inactive; H9c2 protect: inactive; MPTP inh: inactive; FAS TE block: 89.8; aDG glyco up: 7.6; FAS-TE inh conf: inactive

Results for O=C(Cc1cccc(C(F)(F)F)c1)OCN1C(=O)c2ccccc2C1=O ?
CR mimetic SO: inactive; SUMO Mot1 rescue: inactive; H9c2 protect: inactive; MPTP inh: inactive; FAS TE block: 50.7; aDG glyco up: inactive; FAS-TE inh conf: 46.0

How did COc1cc(OC)c(N(C)C(=O)c2cc3c(s2)-c2ccccc2S(=O)(=O)C3)cc1Cl do in these assays?
CR mimetic SO: inactive; SUMO Mot1 rescue: inactive; H9c2 protect: inactive; MPTP inh: inactive; FAS TE block: 54.5; aDG glyco up: inactive; FAS-TE inh conf: inactive

High-throughput results from PubChem.
